Measurements reported in PubChem BioAssay (NCATS).
Results filed as inconclusive are left out. Entries that show only a call come without a potency. Unmarked numbers belong to inactive results. Calls of active or inactive are those of the source. Calls come from the whole dose curve; as a rule, active = well fitted activation curve with a large enough effect; inconclusive = small, poorly fitted or top-dose-only effect; inactive = flat fitted curve, though single readings scatter.

assay: Primary redox qHTS assay for identification of artifact compounds. (AID 1845223); conditions: Amplex Red/HRP redox cycling with DTT, fluorescence; series mostly up to 53.8 µM
How it was run: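 Redox-cycling detection via DTT (250 uM final) oxidation coupled to Amplex Red (25 uM)/HRP (250 mU/mL) in HBSS. 15 min preincubation plus 30 min after DTT, room temperature. Ex/Em 525/598 nm; 4-parameter Hill fit against DMSO and 10 uM DA3003.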

Structure (SMILES) | Potency | redox activity (% of DA3003)
CCN(CCN(C)C)C(=O)CNCc1cc(C(N)=O)ccn1 | inactive | 
O=C(Nc1cc(-c2ccccc2)nn1-c1ccccc1)c1ccc([N+](=O)[O-])cc1 | inactive | 
C/C(=C\CO)CC/C=C(\C)C(=O)O[C@@H]1O[C@H](CO)[C@@H](O)[C@H](O)[C@H]1O | inactive | 
CC1OC(OC2CCC3(C)C(CCC4(C)C3C=CC35OCC6(CCC(C)(C)CC63)CCC45C)C2(C)CO)C(OC2OC(CO)C(O)C(O)C2O)C(O)C1OC1OC(CO)C(O)C(O)C1O (stereo unspecified) |  | 12.4% [at 11.5 µM]
CSCC1OC(n2cnc3c(=O)[nH]cnc32)C(O)C1O (stereo unspecified) | inactive | 
CCOC(=O)c1ccc(NC2CCCCC2)c(N)c1 | inactive | 
COc1cc2c(c(OC)c1O)C(c1ccc(O)cc1)C1C(=O)OC3C(COC(=O)C1=C2)OC(CO)(OC1OC(COC(=O)/C=C/c2ccc(OC4OC(C)C(O)C(O)C4O)cc2)C(O)C(O)C1O)C3O (stereo unspecified) |  | 0.553% [at 11.5 µM]
O=C(O[C@H]1[C@H](Oc2ccc(O)cc2CO)O[C@H](CO)[C@@H](O)[C@@H]1O)c1ccccc1 | inactive | 
COc1ccccc1N1CCN(CCCCNC(=O)c2ccc(-c3cscn3)cc2)CC1 | inactive | 
CC1(C)CC[C@]2(C(=O)O[C@@H]3O[C@H](CO)[C@@H](O)[C@H](O)[C@H]3O)CC[C@]3(C)C(=CCC4[C@@]5(C)C[C@@H](O)[C@H](O)[C@@](C)(CO)C5[C@H](O)C[C@]43C)C2C1 (stereo partly specified) | inactive | 
O=C(O)CC1CCC(c2ccc(NC(=O)c3nnc(Nc4ccc(F)c(F)c4)o3)cc2)CC1 (stereo unspecified) | inactive | 
COC(=O)C1=COC(OC2OC(CO)C(O)C(O)C2O)C2C(COC(=O)/C=C/c3ccc(O)c(O)c3)C(O)C(O)C12 (stereo unspecified) | inactive | 
CN1CCCC1Cc1c[nH]c2ccc(CCS(=O)(=O)c3ccccc3)cc12 (stereo unspecified) | inactive | 
COc1ccc(NC(=O)c2ccc(-c3ccc(C(N)=O)cc3C)cc2)cc1N1CCN(C)CC1 | inactive | 
C[C@]1(C2CCCC2)Cc2cc(OCC(=O)O)c(Cl)c(Cl)c2C1=O | inactive | 
CC1(C)CC=C(c2cnc3ccccc3c2)c2cc(C(=O)Nc3ccc(C(=O)O)cc3)ccc21 | inactive | 
Cc1ccc(C)c(NC(=O)CNS(=O)(=O)c2ccc3[nH]c(=O)oc3c2)c1 | inactive | 
C[C@@]1(C(=O)O)CCC[C@@]2(C)C3=CC[C@H]4C[C@@]3(CC[C@H]12)CC4(O)CO (stereo partly specified) | inactive | 

Structure (SMILES) | Potency | redox activity (% of DA3003)
CC(=O)OC1(C)CC(O)C2(O)C=COC(OC3OC(CO)C(O)C(O)C3O)C12 (stereo unspecified) | inactive | 
O=C(O)CC(CCc1ccccc1)OC1OC(CO)C(O)C(O)C1O (stereo unspecified) | inactive | 
CC(C)(O)C1CC=C(C(=O)OC[C@H]2O[C@@H](Oc3cc(C(=O)O)cc(O)c3O)[C@H](O)[C@@H](O)[C@@H]2O)CC1 (stereo partly specified) | inactive | 
O=C(O)CCc1c(C(=O)O)[nH]c2cc(Cl)cc(Cl)c12 | inactive | 
CS(=O)(=O)c1ccccc1N1CCN(c2nc3c(c(=O)[nH]2)CSCC3)CC1 | inactive | 
CNc1nc(Nc2cn(C(C)(C)C#N)nc2C)ncc1C(F)(F)F | inactive | 
COc1ccc(C2(O)c3ccccc3NC(=O)C2OC)cc1 (stereo unspecified) | inactive | 
CC1(O)CC(O)C2C(C(=O)O)=COC(OC3OC(CO)C(O)C(O)C3OC(=O)/C=C/c3ccc(O)cc3)C21 (stereo unspecified) | inactive | 
C[C@@H]1CC[C@]2(C(=O)O)CC[C@]3(C)C(=CCC4[C@@]5(C)C[C@@H](O)[C@H](O)[C@@](C)(CO)C5CC[C@]43C)C2[C@H]1C (stereo partly specified) | inactive | 
CCC[C@H](N[C@@H](C)C(=O)N1[C@H](C(=O)O)C[C@@H]2CCCC[C@@H]21)C(=O)O | inactive | 
CC12CC(c3ccoc3)OC(=O)C1CCC1(C)C2CCC(O)C1(C)O (stereo unspecified) | inactive | 
COCC1OC(OC(C)(C)C2CCC3(C)C=C(C4CCC5C4(C)CC(O)C4OC(C(C)(C)O)CCC45C)CCC3O2)C(NC(C)=O)C(O)C1O (stereo unspecified) | inactive | 
C[C@@H]1C[C@@H](O)[C@@]2(CO)C(CO)=CCC[C@@H]2[C@@]12C[C@@H](c1ccoc1)OC2=O | inactive | 
C/C(=C\CCC1(C)C2CC3C(C2)C31C)C(=O)O (stereo unspecified) | inactive | 
CC1CC(=O)C2C(O)(C1)CC(O)C13OC1c1c(O)cccc1C(=O)C23O (stereo unspecified) | inactive | 
COc1ccc(Oc2c(Cl)cnn(C3c4ccccc4-c4ccccc43)c2=O)cc1 | inactive | 
C=C1CC[C@H]2[C@@](C)(CCC(O)[C@@]2(C)CO)[C@@H]1/C=C/C(=C\C(=O)O)C(=O)O (stereo partly specified) | inactive | 
CC(=O)O[C@@H]1CC2C(C)(C)C(=O)C=C[C@]2(C)C2CC[C@]3(C)C(=CC(=O)[C@@H]3c3ccoc3)[C@@]21C (stereo partly specified) | inactive | 
